Here are results for 40 compounds from PubChem BioAssay (NCI).

Molecules are shown by their SMILES. The panel holds about 83,000 compounds, 20% with a hit somewhere; the sample as a whole holds those more often.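 Activity criterion: percent growth below 10, measured after cells in 96-well plates were exposed to a single compound concentration for 48 hours.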 A number with no mark means an inactive call. The source made the active and inactive calls.

In this assay the test system is MCF7 breast. Put plainly: NCI-60 one-dose screen, 48 h (100 = growth as untreated, 0 = no growth, -100 = all killed). Conditions: 10 µM unless noted. The method, then:
Growth inhibition of the MCF7 human tumor cell line is measured as a screen for anti-cancer activity. Cells are grown in 96 well plates and exposed to the test compound for 48 hours. Compounds are tested at a single concentration, which is 10^-5 M for most compounds. The reported endpoint is percent growth (GI% or GIPRCNT), where numbers from 0 - 100% represent growth inhibition, and numbers from -100% - 0 represent cell death. For example, a value of 40 represents 60% growth inhibition. A value of 0 means no net growth occurred over the course of the experiment. A value of -40 indicates 40% of cells at the beginning of the experiment died by the end of the experiment. A value of -100 means all cells are dead at the end of the experiment.
NCI-60 Human Tumor Cell Lines Screen was performed using the standard one-dose NCI protocol, which is described in more detail at https://dtp.cancer.gov/discovery_development/nci-60/default.htm.
Compounds with GIPRCNT values below 10 were considered active. Activity score was based on GIPRCNT using the following formula: […]
Score is 0 for GIPRCNT values of 100 or above, 50 for GIPRCNT values of 0, and 100 for GIPRCNT values of -100.
`COc1ccc(C(=O)NNC(=O)CSc2nc3sc4c(c3c(=O)n2-c2ccc(Cl)cc2)CCCC4)cc1`: the growth was 63.5%.
On to `CN(C)c1nc(NCCNS(=O)(=O)c2ccc(C(=O)/C=C/c3ccc(Cl)cc3)cc2)nc(N2CCOCC2)n1`, for which the growth was -67% (active).
Turning to `COc1ccc(N=Nc2c(N)nn3c(N)c(C#N)c(-c4ccc(C)cc4)nc23)cc1`, the growth is 12.5%.
Regarding `COc1ccc(CCC2NCCc3c(Br)c4c(c(OC)c32)OCO4)cc1` (stereo not given), the growth is 3.82% (active).
For the compound `COc1cc(C2CC(c3ccc(C(F)(F)F)cc3)=Nc3c(N)nc(N)nc3N2)ccc1Oc1nc(Nc2ccc(F)cc2)nc(N(C)C)n1` (stereo not given), the growth is 3.18% (active).
Consider `Nc1nc(-c2ccccc2)c(N=Nc2ccc(Cl)cc2Cl)s1`, for which the growth is -28.9% (active).
For `COC(=O)c1cc(C(=O)C(Br)Br)n2c1ccc1c3ccccc3ccc12` the value was 5.77% (active); for `COc1ccc(N=Nc2c(N)nn3c(-c4ccc(OC)c(OC)c4)ccnc23)cc1`, 84.9%; for `CN(C)c1nc(NCCNS(=O)(=O)c2ccc(C(=O)/C=C/c3ccc(C(F)(F)F)cc3)cc2)nc(N2CCOCC2)n1`, -84.5% (active).
Regarding `O=C(Nc1nc2ccccc2s1)Nc1ccccc1Cl`, the growth is 69%.
Regarding `Cc1cc(C2(c3cc(C)c(OCC(O)CNc4c(C)n(C)n(-c5ccccc5)c4=O)cc3C(C)C)OC(=O)c3ccccc32)c(C(C)C)cc1OCC(O)CNc1c(C)n(C)n(-c2ccccc2)c1=O` (stereo not given), the growth is 15.9%.
As to `OC(c1ccccc1)(c1ccccc1)C1CCN(c2ccc3nnc(Cl)n3n2)CC1`, the growth was 10.9%.
Turning to `O=C(Nc1ccc(Br)cc1)Nc1ccc(-c2ccc3c(c2)NC(=O)/C3=C\c2ccc[nH]2)cc1`, the growth was 8.33% (active).
For `Cc1[nH]nc2ccc3nc(-c4cn[nH]c4C(F)(F)F)c4c(c3c12)CCCC4` the value was 5.54% (active); for `Nc1ccc(-c2ccc3ncnc(N4CCc5cc(F)c(Cl)cc54)c3c2)cn1`, 8.53% (active).
In the case of `CN1C(=O)C(O)(CC(=O)c2cc3ccccc3oc2=O)c2ccccc21` (stereo not given), the growth is 67.1%.
For `CCCCCCCCCCCCCCCCCC(=O)Nc1ccc(OC)cc1` the value was 93.3%; for `CCCCCCCOc1ccc(S(=O)(=O)Nc2ccc(C)c(F)c2C(=O)O)cc1`, 86.6%.
For `C[C@@H]1CN(c2ccc3ncc(C#Cc4cncc(C(=O)Nc5ccc(CN6CCN(C)CC6)c(C(F)(F)F)c5)c4)n3n2)C[C@@H](C)O1`, the growth was -93.1% (active).
Turning to `C=CCSc1nnc(-c2ccc(-c3nc4ccc(Cl)cc4[nH]3)cc2)o1`, the growth was 25.1%.
With `CC(=O)Nc1ccc(S(=O)(=O)Nc2ccc(-c3ccc4c(c3)NC(=O)/C4=C\c3ccc[nH]3)cc2)cc1`, the growth is 14.4%.
Regarding `Cn1cc(-c2cc3nc(-c4cn(C)c5ncc(Br)cc45)cc(N)n3n2)c2cc(F)ccc21`, the growth is 27%.
Regarding `Cc1ccc(S(=O)(=O)Nc2ccc(-c3ccc4c(c3)NC(=O)/C4=C\c3ccc[nH]3)cc2)cc1`, the growth was 3.35% (active).
For `OC1CCC(Cn2c(C(F)(F)F)cc3c(Cl)ncnc32)CC1` (stereo not given) the value was 91%.
As for `N/C(=N\c1nc2ccccc2s1)NC(=O)Nc1ccccc1F`, the figure is 20.1%; as for `Cc1ccc2c(c1)nc(-c1ccccc1)n2CC(=O)N=Nc1c(O)[nH]c2ccc(Cl)cc12`, -64% (active).
`O=C(N/N=C/c1ccc(Cl)cc1)c1ccc(OCc2nc3ccc(Cl)cc3[nH]2)cc1`: the growth is -21.7% (active).
As for `COc1cc(/C=C/C(=O)c2cnn(-c3cc(=O)[nH]c4ccccc34)c2C)cc(OC)c1OC`, the figure is 10.8%.
Take `CC1CCc2c(sc3nc(SCC(=O)c4cccc([N+](=O)[O-])c4)n(-c4ccccc4)c(=O)c23)C1` (stereo not given): the growth is 86.5%.
Regarding `CC(C)CN1C(=O)/C(=C\C(=O)c2cc3ccccc3oc2=O)c2ccccc21`, the growth was 58.1%.
On to `O=C(NNC(=O)c1ccc(OCc2nc3ccc(Cl)cc3[nH]2)cc1)Nc1ccc(Cl)c(Cl)c1`, for which the growth was 37.7%.
With `O=C(c1ccc(O)cc1)C1[C@H](c2ccc(Cl)cc2)[C@@H](c2ccccc2)NC12C(=O)Nc1ccccc12` (stereo not given in full), the growth is -6.29% (active).
As for `COc1ccc(-c2cc(C(=O)OCc3ccc(Br)cc3)nn2-c2ccc(S(C)(=O)=O)cc2)cc1OC`, the figure is 72.1%; as for `Cc1ccc(C(=O)Nc2cc(-n3ccnc3)cc(C(F)(F)F)c2)cc1-n1cc(-c2cnc3cccnn23)nn1`, 101%; as for `O=C(OCCOCCO)N(c1cccc(Br)c1)c1nc(SCCN2CCOCC2)nc2c1cnn2CC(Cl)c1ccc(Br)cc1` (stereo not given), 4.77% (active).
For `C=CCn1c(O)c(N=Nc2nc(-c3cc4ccccc4oc3=O)cs2)c2ccccc21` the value was 33.4%; for `COc1ccc(Nc2ncnc3sc4c(c23)CCN(Cc2ccccc2)C4)cc1`, 53.4%.
For `CC1=C(C)C(=O)C(NCCN2CCOCC2)=C(Br)C1=O` the value was 10.3%; for `CCOC(=O)/C(F)=C/C1CC1CCc1ccc(OCC)cc1` (stereo not given), 85.7%.
Take `Cn1cc(-c2cc3nc(-c4c[nH]c5ccccc45)cc(N)n3n2)c2ccccc21`: the growth is -67.4% (active).
